Rce1 inhib – inhibitors of yeast Ras-converting enzyme; Q03530; yeast membranes, quenched prenylated peptide cleavage fluorescence; calls only; 290,000 compounds, 0.27% hits; AID 2563;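 active means fall in fluorescence gain of 50% or more versus controls, with final raw signal at or below 3038400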;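 further: plate controls were neutral control wells for no effect and wells lacking membranes for full effect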
GRK2 aptamer HTS – human GRK2 inhibition via aptamer displacement | inhibition of aptamer binding, % at 10 µM | bead flow cytometry, FAM-aptamer displacement from GRK2 | AID 488847 | 330,000 compounds, 0.59% hits;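 active means inhibition of aptamer binding above 40%, roughly 3 SD of noise, on plates passing a quality check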;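 further: median bead fluorescence of bound FAM aptamer so fluorescent compounds give negative values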
Target sequence (P25098 whole entry, looked up): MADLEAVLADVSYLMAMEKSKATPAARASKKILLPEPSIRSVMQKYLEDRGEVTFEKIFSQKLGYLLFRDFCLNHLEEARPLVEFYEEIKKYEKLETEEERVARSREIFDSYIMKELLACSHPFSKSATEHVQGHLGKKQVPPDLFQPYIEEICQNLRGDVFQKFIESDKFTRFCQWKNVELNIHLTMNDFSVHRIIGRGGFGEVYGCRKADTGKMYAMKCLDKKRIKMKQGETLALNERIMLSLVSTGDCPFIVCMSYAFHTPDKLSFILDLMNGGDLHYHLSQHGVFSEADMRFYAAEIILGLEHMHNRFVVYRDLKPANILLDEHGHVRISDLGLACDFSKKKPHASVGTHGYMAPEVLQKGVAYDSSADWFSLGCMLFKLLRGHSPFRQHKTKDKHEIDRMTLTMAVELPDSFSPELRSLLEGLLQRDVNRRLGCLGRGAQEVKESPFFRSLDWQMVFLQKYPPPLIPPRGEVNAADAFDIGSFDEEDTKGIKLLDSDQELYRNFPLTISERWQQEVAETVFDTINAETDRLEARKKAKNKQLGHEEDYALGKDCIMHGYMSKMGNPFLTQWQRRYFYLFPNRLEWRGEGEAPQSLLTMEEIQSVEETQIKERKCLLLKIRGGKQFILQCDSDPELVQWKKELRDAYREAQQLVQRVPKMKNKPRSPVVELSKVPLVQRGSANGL
HDAC3 inh – blocks human histone deacetylase 3 | O15379 | AID 2718 | inhibition, % at 8.3 µM | recombinant HDAC3, fluorogenic peptide/trypsin coupled, fluorescence | 320,000 compounds, 0.15% hits; in the data active means inhibition above about 26%, passing the limit was not always enough
Rtt109 Vps75 – inhibitors of Candida albicans Rtt109/Vps75 histone acetyltransferase | Q5AAJ8 | purified Rtt109/Vps75, ThioGlo CoA-SH fluorescence, 4 h | inhibition, % at 34.9 µM | 330,000 compounds, 0.16% hits;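 active means inhibition of at least 50% in every replicate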
ALR inh – human ALR oxidase inhibition via reduced H2O2 | P55789 | purified ALR, DTT oxidation, H2O2 HRP-luminol luminescence | inhibition, % (concentration not given with the values) | 290,000 compounds, 3.8% hits;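 active means mean replicate inhibition above about 79%, with every replicate also reaching it, limit read from the data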
Efflux pump mplx – blocks antifungal efflux pumps in multiplex yeast assay; AID 485275; inhibition, % at 10 µM; S. cerevisiae Candida pump triplex, Nile Red efflux; 330,000 compounds, 0.44% hits;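 active means plate passing quality check with inhibition over a set limit, or well fluorescence over plate mean plus 4 SD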;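 further: Nile Red retained in pooled yeast measured as flow cytometry median fluorescence; 0% = buffer negative control and 100% = Enniatin B positive control; higher means more Nile Red kept so more efflux inhibition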
GRK2 CP1 – human GRK2 inhibition confirmation, cherry pick 1; 2,000 compounds, 4% hits; aptamer displacement, % at 10 µM; bead-bound GRK2, FAM-aptamer displacement, flow cytometry; shares compounds with GRK2 aptamer HTS;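 active means aptamer displacement above 40%, near three times the noise of non-fluorescent compounds, on plates passing quality checks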;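 further: negative values mostly reflect intrinsic compound fluorescence rather than true enhancement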
FAM quench CP1 – counter-screen for GRK2 aptamer inhibitors: fluorescent aptamer quenchers | shares compounds with GRK2 aptamer HTS | Carboxyfluorescein RNA aptamer on beads, flow cytometry quenching; active compounds read low | 2,000 tested, under 10 active | AID 504580 | fluorescence response (% of DMSO), % at 10 µM;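 active means compounds that quench the bead-bound fluorescent RNA probe, cutting fluorescence to under half of the solvent control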;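 further: counterscreen run without GRK2 so only probe quenching by compound is measured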
GRK2 CP2 – human GRK2 inhibition confirmation, cherry pick 2; bead-bound GRK2, FAM-aptamer displacement, flow cytometry; shares compounds with GRK2 aptamer HTS; 360 tested, under 10 active; inhibition of aptamer binding, % at 10 µM;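 active means inhibition of aptamer binding above 40%, about triple the noise seen with nonglowing compounds, on plates passing quality control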;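 further: negative values mostly come from compounds that fluoresce themselves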
FAM quench SP – counter-screen for GRK2 binding hits: quenchers of fluorescent RNA aptamer. 360 tested, under 10 active. fluorescence response vs DMSO, % at 10 µM. carboxyfluorescein RNA aptamer beads, flow cytometry quenching; active compounds read low. shares compounds with GRK2 aptamer HTS;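 active means response vs DMSO under 50%, meaning signal dropped by over half, treated as fluorescence quencher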;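 further: labelled aptamer on streptavidin beads without GRK2 as a quench counter-screen; 100% = bead fluorescence of DMSO wells and lower means quenching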
The depositor's hits bear a star; i = inactive; ? = inconclusive; · = not tested or not shown. Most compounds without a hit are left out; they make up all but 4.5% or so of the library.

SMILES | Rce1 inhib | GRK2 aptamer HTS | HDAC3 inh | Rtt109 Vps75 | ALR inh | Efflux pump mplx | GRK2 CP1 | FAM quench CP1 | others
COc1ccc(-c2nnc(SCC(=O)N3CCCC3)o2)cc1OC | i | 0 | 8 | · | -4 | 0 | · | ·
COc1ccccc1NC(=O)c1ccccc1Oc1ccccc1 | i | 41* | 2 | -7 | 1 | 0 | 0 | 92
Cc1ccc(CNC(=O)C2CCCN(Cc3cnn(-c4ccccc4)c3-n3cccc3)C2)cc1 (centres undefined) | i | 5 | -5 | -6 | -22 | 0 | -4 | 99
Cc1c(NS(=O)(=O)c2cccc(C(=O)OCC(=O)c3ccc(Cl)cc3)c2)c(=O)n(-c2ccccc2)n1C | · | · | · | -7 | · | · | · | ·
Cc1nnc(C)n1/N=C/c1cccc([N+](=O)[O-])c1 | i | 0 | -3 | -3 | -1 | 0 | · | ·
O=C(CCN1C(=O)/C(=C/c2ccccc2F)SC1=S)NC1C=CS(=O)(=O)C1 (centres undefined) | i | 13 | -5 | -11 | -6 | 0 | · | ·
Cn1cc(Cl)c(C(=O)N/N=C/c2ccc3c4c(cccc24)CC3)n1 | i | 0 | -5 | 7 | 0 | 0 | · | ·
CCc1ccccc1NC(=O)CCS(=O)(=O)c1ccc2c(c1)CCCN2C(C)=O | i | 61* | 6 | -6 | -9 | 0 | 1 | 100 | GRK2 CP2=17;FAM quench SP=100
Cc1ccc(C(=O)NCCCN2CCOCC2)c(C)c1 | i | 0 | -6 | 3 | · | 0 | · | ·
COc1ccc(CCNC(=O)C(=O)NCC2OCCN2S(=O)(=O)c2cc(F)ccc2F)cc1OC (centres undefined) | i | 78* | -10 | -1 | · | 0 | -3 | 99
NS(=O)(=O)c1ccc(NC(=S)N2CCN(c3ccccc3Cl)CC2)cc1 | i | 48* | 3 | 10 | -23 | 0 | · | · | GRK2 CP2=2;FAM quench SP=334
Cc1ncc(CO)c(CO)c1O | i | 0 | 3 | -2 | 0 | 0 | · | ·
COc1ccc(-c2nc(CS(=O)(=O)CC(=O)NCc3ccc(F)cc3)c(C)o2)cc1 | i | 0 | -10 | -13 | -1 | 0 | · | ·
O=C(CSc1nc2ccccc2[nH]1)Nc1ccc2c(c1)OCCO2 | · | 0 | 0 | -3 | 99* | 0 | · | · | GRK2 CP2=-49;FAM quench SP=100
O=C(NCc1ccccc1)Nc1cccn(Cc2ccccc2)c1=O | i | 57* | -11 | -4 | -1 | 0 | · | · | GRK2 CP2=6;FAM quench SP=101
COC(=O)c1sc2ncn(N)c(=O)c2c1C | i | 42* | 4 | · | -5 | 0 | 1 | 97
O=C(Cc1cccs1)N1CCN=C1SCc1cccc(F)c1 | i | 3 | 4 | 5 | ? | 0 | · | ·
O=C(NC1CCSc2ccccc21)c1ccc(F)c(S(=O)(=O)N2CCOCC2)c1 (centres undefined) | i | 2 | 1 | 19 | -5 | 0 | · | ·
COc1ccc(OC(=O)c2ccncc2)cc1 | i | 2 | 7 | 7 | 1 | 0 | · | ·
Nc1ccc(CCNc2ncnc3c2ncn3[C@@H]2O[C@H](CO)[C@@H](O)[C@H]2O)cc1 | i | 0 | -1 | -1 | 23 | 0 | 0 | 103
COCCNC(=O)C(=O)NCC1OCCN1S(=O)(=O)c1cc(F)ccc1F (centres undefined) | i | 2 | 0 | -11 | · | -2 | · | ·
CCOC(=O)C1(CCOC)CCN(C(=O)c2ccc(CSC)o2)CC1 | i | 4 | 4 | -1 | 6 | -1 | · | ·
O=C(CCCCCN1C(=O)[C@@H]2Cc3ccccc3CN2C1=O)Nc1ccccc1F | i | 3 | 2 | -13 | 1 | 0 | -1 | 96
COc1ccc(-n2nc(C(=O)NCC(=O)NCCN(C)C)c3ccccc3c2=O)c(OC)c1 | i | 0 | -2 | 5 | -2 | 0 | · | ·
Cc1ccc(OCC(=O)OCC(=O)c2cccc([N+](=O)[O-])c2)cc1C | i | 0 | -4 | 26 | -3 | 0 | · | ·
SMILES | Rce1 inhib | GRK2 aptamer HTS | HDAC3 inh | Rtt109 Vps75 | ALR inh | Efflux pump mplx | GRK2 CP1 | FAM quench CP1 | others
O=c1cc(CN2CCN(Cc3ccc(F)cc3)C(CCO)C2)[nH]c2ccccc12 (centres undefined) | i | 41* | 8 | 2 | · | 0 | · | · | GRK2 CP2=1;FAM quench SP=99
C=CCOc1c(CNC2CCCC2)cc(Cl)cc1OC | i | 87* | · | -6 | · | 0 | -2 | 102
Cc1ccc2cc(CN(Cc3nnnn3Cc3ccco3)CC3CCCO3)c(=O)[nH]c2c1C (centres undefined) | i | 64* | 3 | -4 | -1 | 0 | -13 | 104
CC(=O)NCCN1C(=O)S/C(=C\c2cccs2)C1=O | i | 79* | 7 | 26 | -4 | 0 | -2 | 101
Oc1ccc(Cc2ccccc2Cl)c(O)c1 | · | · | · | -2 | · | · | · | ·
O=C(Nc1ccc(NC(=O)c2ccco2)cc1)c1ccco1 | i | 2 | 22 | 4 | -14 | 0 | · | ·
S=C(NCCc1ccccc1)N1CCc2ccccc2C1 | i | 95* | -1 | · | -5 | 0 | -8 | 100
COc1ccc(C(=O)NNC(=O)CSc2nc3c([nH]2)c(=O)n(C)c(=O)n3C)cc1 | · | 100* | 0 | 1 | 4 | 0 | 2 | 97
Cc1occc1C(=O)Nc1cccc(C(=O)NCc2ccccc2)c1 | i | 0 | -5 | 6 | 11 | 0 | -2 | 100
COc1ccc(-c2nc(C#N)c(NCc3ccc(C)cc3)o2)cc1OC | ? | 0 | -37 | 10 | -5 | 0 | · | ·
COc1cccc(-c2c(C(=O)N/N=C(\C)c3ccco3)nnn2-c2nonc2N)c1 | i | 3 | 4 | 8 | 15 | 0 | · | ·
O=C(COc1ccc(/C=N/NC(=O)c2cc3ccccc3o2)cc1Cl)Nc1ccccc1 | i | 54* | -2 | 5 | 0 | 0 | 23 | 123
CN(C(=O)COC(=O)c1cncc(Br)c1)C1CCCCC1 | · | 1 | 4 | 12 | -1 | 0 | · | ·
O=S(=O)(NCCC1=CCCCC1)c1ccc(OC(F)(F)F)cc1 | i | 0 | 7 | -1 | -3 | 0 | · | ·
COc1ccc(N(C)C(=O)CCS(=O)(=O)c2cccc3nonc23)c(OC)c1 | i | 0 | 10 | · | -16 | 0 | · | · | GRK2 CP2=-21;FAM quench SP=101

Assay outcomes deposited in PubChem by several laboratories.
